According to PubChem BioAssay AID2094 (Broad Institute, 2009):
Screen size: about 300,000 compounds; about 1,200 (0.4%) were called active. Rule as the data show it: active = activity change below about -75% (passing the limit was not always enough); inconclusive = no clear call, values can overlap the other calls. The list comes from a sample in which actives are over-represented; it also holds similar structures and randomly drawn compounds.

test: Vibrio harveyi AI-2 quorum sensing modulators, primary screen, JMH597 strain, luminescence/OD600 ratio (AID 2094); conditions: Vibrio harveyi JMH597 AI-2 luminescence/OD600 ratio, 9 h; at 7.5 µM; stronger effect = lower value; 0 = neutral-control median; strain lacks LuxN and CqsS sensors;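 also: luminescence divided by OD600 gain over 9 h not by final OD600 alone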

Row | Compound | activity change
1 | Cc1cc(C)nc(N/N=C/c2ccncc2)n1 | 10.7% (inactive)
2 | Cc1cccc(CCNS(=O)(=O)c2ccc3c(c2)NC(=O)CO3)c1 | -59.5% (inactive)
3 | O=C(Cn1cnc2ccccc2c1=O)Nc1cccc(S(=O)(=O)N2CCCCC2)c1 | -81.4% (active)
4 | O=C(CSc1ncn[nH]1)N/N=C/c1ccc(F)cc1 | -5.64% (inactive)
5 | COc1cccc(C(=O)NC(=O)Nc2nc(C)cc(C(F)(F)F)n2)c1 | 11% (inactive)
6 | COC(=O)c1ccc(NC(=O)CSc2nnc(C3CC3)n2C)cc1 | 40.9% (inactive)
7 | Cc1cccc(N2CCN(S(=O)(=O)c3ccc(-c4cc(C)no4)s3)CC2C)c1 (configuration not stated) | 7.14% (inactive)
8 | COc1ccc(/C=C(\C#N)C(=O)OCC(=O)N(C)C2CCS(=O)(=O)C2)cc1 (configuration not stated) | 22.6% (inactive)
9 | CCOc1ccc(S(=O)(=O)Nc2ccncc2)c(C)c1C | 21.3% (inactive)
10 | NC(=O)CN1CCCC1c1ccc2c(c1)OCCO2 (configuration not stated) | 22.1% (inactive)
11 | Cc1ccc(Cc2nc(-c3cccc(C)c3)no2)cc1 | -81.8% (active)
12 | CN(Cc1cccnc1)C(=O)c1cc(COc2ccc3ncccc3c2)on1 | 38.5% (inactive)
13 | CCCCCc1ccc(-c2ccc(OCC)cc2)nc1 | -0.256% (inactive)
14 | Cc1ccc(Oc2cnn(-c3ccccc3)c(=O)c2Br)cc1 | -95.8% (active)
15 | CCOc1ccc(/C=N/NC(N)=S)cc1 | -94.8% (active)
16 | Oc1ccc(-c2cccc(-c3ccc(O)cc3)c2)cc1 | -10.9% (inactive)
17 | COc1ccccc1/C=C/C=N/n1c(-c2ccc(Cl)cc2Cl)n[nH]c1=S | -0.967% (inactive)
18 | COc1ccc(Cc2nc3ccc(C(=O)N4CCC(N(C)C)C4)cc3o2)cc1 (configuration not stated) | -2.62% (inactive)
19 | COC(=O)c1ccc(SCc2ccccc2)nc1 | -80.3% (active)
20 | CCOc1ccc(/C=N/OCC(=O)NCc2cccs2)cc1 | 5.49% (inactive)
21 | CCCCCCC12CCC(C(=O)O)(CC1)CC2 | 24.4% (inactive)
22 | NC(=O)c1ccc(-c2csnn2)cc1 | -13% (inactive)
23 | Cc1nnc(N/N=C/c2ccccn2)[nH]c1=O | -29.7% (inactive)
24 | CCc1ccccc1NC(=O)CCOc1ccccc1 | 24.5% (inactive)
25 | CCCCCc1ccc(-c2cn(Cc3ccc4ccccc4c3)nn2)cc1 | 6.86% (inactive)

Row | Compound | activity change
26 | Cc1cc(S(=O)(=O)N2CCOCC2)ccc1OCC(=O)N1CCOCC1 | 18.8% (inactive)
27 | COc1ccc(C(=O)NNC(=S)NC(=O)c2ccccc2)cc1 | -106% (active)
28 | CCNc1nc(NC(C)C)nc(OCCOC(=O)c2ccccc2)n1 | 23.7% (inactive)
29 | Cc1ccc(NS(=O)(=O)c2ccc3c(c2)NC(=O)CO3)cc1 | -85.9% (active)
30 | Cn1c(N)c(C(=O)COC(=O)C23CC4CC(CC(C4)C2)C3)c(=O)n(C)c1=O | 12.7% (inactive)
31 | O=C(NC(=S)NC1CCCCC1)c1ccc(Cl)cc1 | 6.82% (inactive)
32 | Cc1ccsc1C(=O)OCC(=O)c1cc2ccccc2o1 | -88.1% (active)
33 | Cc1c(CC(=O)N2CCN(C(=O)C3COc4ccccc4O3)CC2)c(=O)oc2c(O)c(O)ccc12 (configuration not stated) | 10.9% (inactive)
34 | COCC(=O)N1CCCC(C(=O)c2ccc(C(F)(F)F)cc2)C1 (configuration not stated) | 13.4% (inactive)
35 | Cc1cc(C)cc(NC(=O)COC(=O)c2cc(C)oc2C)c1 | -17% (inactive)
36 | COc1ccc(-c2cc(C(=O)N(C)CC(=O)Nc3ccccc3Cl)c3ccccc3n2)cc1OC | 20% (inactive)
37 | Cc1ccc(-c2nc3c(cnn3-c3ccccc3)c(=O)o2)cc1 | 9.58% (inactive)
38 | CC(=O)Nc1ccc(NS(=O)(=O)c2ccc3c(c2)NC(=O)CC(=O)N3)cc1 | 6.21% (inactive)
39 | Oc1ccc2ccc3cccc[n+]3c2c1 | 42.1% (inactive)
40 | Cc1cc(-c2ccccc2)nc(N2CCC(C(=O)NC34CC5CC(CC(C5)C3)C4)CC2)n1 | 31.5% (inactive)
41 | O=S(=O)(Nc1cccc(Oc2ccc(Cl)cc2)n1)c1ccc(F)cc1 | -97.1% (active)
42 | Cc1cc(CN(C)C(=O)c2cc(COc3ccc(C)c(C)c3)on2)n[nH]1 | -90.7% (active)
43 | O=C(CCNS(=O)(=O)c1ccc(Br)s1)NCc1ccccc1Cl | 32.2% (inactive)
44 | CCN(CC)C(=O)CN(c1cccc(OC)c1)S(=O)(=O)c1ccc(C)cc1 | 9.13% (inactive)
45 | Cc1cc(C)c(C(N)=O)c(Cl)n1 | -0.00035% (inactive)
46 | O=C(/C=C/Sc1ncn[nH]1)c1ccc(Cl)cc1 | -91.7% (active)
47 | COc1ccc(C(=O)NNC(=S)NC(=O)c2ccccc2[N+](=O)[O-])cc1 | 34.4% (inactive)
48 | O=C(c1ccc(-c2ccccc2)cc1)C1CCCN(C(=O)c2cncs2)C1 (configuration not stated) | -77.4% (active)
49 | Cc1ccc(-c2cc(C(=O)N3CCc4ccccc4C3)no2)cc1 | 4.44% (inactive)
50 | O=C(c1cc(-c2cccc(O)c2)on1)N1CCc2ccccc2C1 | -84.1% (active)

Row | Compound | activity change
51 | COc1ccc(NC(=O)[C@H](NC(=O)[C@@H]2Cc3ccccc3CN2)c2ccccc2)cc1 | 13.8% (inactive)
52 | Cc1cc(C)n(CCNCc2c(C(=O)N3C[C@@H](C)O[C@@H](C)C3)nc3ccc(Cl)cn23)n1 | 11% (inactive)
53 | Cc1ccc(/C=C/C(=O)Nc2ccc([N+](=O)[O-])c(NC(=O)/C=C/c3ccc(C)o3)c2)o1 | 34.4% (inactive)
54 | COc1ccc(S(=O)(=O)NC(C)C(=O)Nc2cccc([N+](=O)[O-])c2)cc1 (configuration not stated) | 16.9% (inactive)
55 | COC(=O)c1ccc(CSc2nncn2N)cc1 | 26.7% (inactive)
56 | CCN(C(=O)COC(=O)C1CCN(S(=O)(=O)c2ccc(C)c(C)c2)CC1)C1CCS(=O)(=O)C1 (configuration not stated) | -3.07% (inactive)
57 | CN(C)c1ccc(/C=C/C(=O)c2ccc(C(C)(C)C)cc2)cc1[N+](=O)[O-] | 19.9% (inactive)
58 | CC(C)(C)c1ccc(CN2C(=O)c3ccccc3S2(=O)=O)cc1 | 21.7% (inactive)
59 | Cc1ccc(N2CCN(S(=O)(=O)N(C)C)CC2)cc1Cl | 10.7% (inactive)
60 | COc1cc(NC(=O)c2ccccc2NS(=O)(=O)c2ccc(Cl)s2)cc(OC)c1 | 26.9% (inactive)
61 | CCOC(=O)c1nn(-c2cccc(C)c2)cc1C(=O)c1ccccc1 | -88.4% (active)
62 | COCC1CCN(C(=O)c2ccc3oc(Cc4ccccc4)nc3c2)C1 (configuration not stated) | 0.814% (inactive)
63 | Cc1ccccc1NC(=O)CCOc1ccccc1 | -83.3% (active)
64 | O=C(Nc1nnc(C2COc3ccccc3O2)o1)c1ccc(F)cc1 (configuration not stated) | -225% (active)
65 | O=C(/C=C/c1ccc2c(c1)OCO2)NCc1cn2cc(Cl)ccc2n1 | 2.46% (inactive)
66 | O=C(/C=C/c1ccc(F)cc1)NCCNC(=O)/C=C/c1ccc(F)cc1 | 20.3% (inactive)
67 | O=C(/C=C/c1ccc(F)cc1)NC(=S)NNC(=O)c1cccnc1 | -112% (active)
68 | N/C(=N\OC(=O)CCc1ccccc1)c1ccc(Cl)cc1 | 7.92% (inactive)
69 | Cc1ccccc1OCC(=O)Nc1ccc2c(c1)ncn2C | 27.2% (inactive)
70 | CCc1cccc(NC(=O)CCCN2C(=O)C(c3ccccc3)Oc3cccnc32)c1 (configuration not stated) | 34.6% (inactive)
71 | CC(C)c1ccc(/C=C/C(=O)NNC(=O)c2cccnc2)cc1 | 5.1% (inactive)
72 | Cc1cc(C)c2nc(-c3cccnc3)cc(C(=O)Nc3ccc(S(=O)(=O)Nc4onc(C)c4C)cc3)c2c1 | 39.3% (inactive)
73 | COc1ccc(C2N=C(N)N=C(N)N2c2ccccc2)cc1OC (configuration not stated) | 19.2% (inactive)
74 | CCc1ccc(C(=O)CSc2nnc(C)c(=O)[nH]2)cc1 | 17.8% (inactive)
75 | Cn1ccc(=NC=C(C#N)C#N)c2ccccc21 | 22.8% (inactive)

Row | Compound | activity change
76 | Cc1ccc(C(=O)N2CCN(S(=O)(=O)N3CCOCC3)CC2)cc1 | 14.3% (inactive)
77 | CCCc1cc(=O)oc2c(C)c(OC(C)C(=O)NCC(O)c3ccccc3)ccc12 (configuration not stated) | 23.7% (inactive)
78 | CC(=O)c1cccc(OCc2cc(C(=O)NC(C)Cc3cccnc3)no2)c1 (configuration not stated) | -85.8% (active)
79 | CCCc1ccc(OCCNC(=O)c2ccco2)cc1 | -83.3% (active)
80 | Cc1nc(CN2CCN(C(=O)CCc3nnc(Cc4c[nH]c5ccccc45)o3)CC2)cs1 | 18% (inactive)
81 | COC(=O)C1CCN(C(=O)c2ccc3oc(Cc4ccc(Cl)cc4)nc3c2)CC1 | -86% (active)
82 | C=CCNC(=S)N/N=C/c1ccc(OCc2ccccc2)cc1 | 16.4% (inactive)
83 | COc1ccc(NC(=O)CSCc2ccc([N+](=O)[O-])cc2)cc1OC | 3.16% (inactive)
84 | CC(=O)Nc1ccc(NC(=O)COc2ncnc3ccccc23)cc1 | -8.91% (inactive)
85 | O=C(CCC(=O)c1cccs1)NC1CCCCCC1 | -7.35% (inactive)
86 | Cn1nccc1C(=O)N1CCCC(C(=O)c2ccc(Oc3ccccc3)cc2)C1 (configuration not stated) | -2.94% (inactive)
87 | CN(C)S(=O)(=O)c1ccc(N/C=C(\[N+](=O)[O-])S(=O)(=O)c2ccccc2)cc1 | 28.7% (inactive)
88 | CC(=O)N(CC(O)CO)c1c(I)c(C(=O)NCC(O)CO)c(I)c(C(=O)NCC(O)CO)c1I (configuration not stated) | 14.8% (inactive)
89 | CCN1C(=NCCc2cccnc2)N[C@@H](c2ccccc2)C(C(=O)OC)=C1C | 8.09% (inactive)
90 | Cc1cccc(OCCC(=O)Nc2ccccc2C(N)=O)c1 | 11.3% (inactive)
91 | CN(C)S(=O)(=O)N1CCC(Oc2cccc(C(=O)NCCCC3CCCC3)c2)CC1 | 1.44% (inactive)
92 | CN(C(=O)CN1C(=O)S/C(=C\c2ccccc2F)C1=O)C1CCS(=O)(=O)C1 (configuration not stated) | 34.2% (inactive)
93 | OC(CN=c1sc2ccccc2n1CC(O)COc1ccccc1)COc1ccccc1 (configuration not stated) | 4.84% (inactive)
94 | Cc1cccc(C)c1N1CCN(S(=O)(=O)N2CCOCC2)CC1 | 0.226% (inactive)
95 | C/C=C/C(=O)OCc1csc(CC(=O)Nc2ccccc2C)n1 | 48.5% (inactive)
96 | O=C(/C=C/c1ccco1)Nc1cccc(-c2nc3ccccc3[nH]2)c1 | 4.93% (inactive)
97 | CCOc1ccc(-n2c(SCC(=O)Nc3ccc(OC)cc3)nc3sc4c(c3c2=O)CCN(C)C4)cc1 | 20.9% (inactive)
